According to PubChem BioAssay (NCI):
About 83,000 compounds went through this panel and 20% of them were active in at least one assay; those are over-represented in the sample as a whole.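 Treatment: one concentration, 48 hours, 96-well format. Scoring: percent growth, with anything below 10 considered active.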 A number with no mark means an inactive call. Calls of active or inactive are those of the source.

system: HCT-15 colon; experiment: NCI-60 one-dose screen, 48 h (100 = growth as untreated, 0 = no growth, -100 = all killed); settings: 10 µM

| Structure (SMILES) | growth |
| --- | --- |
| Fc1ccc(C2=NN(c3ccccc3)C(c3sc(N(CCCl)CCCl)nc3Cl)C2)cc1 (stereo not given) | 94.3% |
| CC[C@H](C)[C@H](NC(=O)Nc1ccccc1)C(=O)N(C)[C@H](C[C@@H](OC(C)=O)c1nc(C(=O)N[C@@H](Cc2ccccc2)C[C@H](C)C(=O)OC)cs1)C(C)C | 9.43% (active) |
| c1ccc(CCN2CCCCC2Cc2ccccc2)cc1 (stereo not given) | 104% |
| CC(=O)O[C@H]1CCC2(C)C(=CCC3C2CCC2(C)/C(=N/OC(=O)c4ccc(N(CCCl)CCCl)cc4)CCC32)C1 (stereo not given in full) | 55.2% |
| O=C(N/N=C/c1ccc(N(CCCl)CCCl)cc1)c1cc(=O)[nH]c(=O)[nH]1 | 97.8% |
| O=[As]c1ccc(C(=O)c2ccc(Oc3ccccc3)cc2)cc1 (stereo not given) | -78.3% (active) |
| O=[N+]([O-])c1cc([N+](=O)[O-])c(Cl)c(Cl)c1Cl | -49.1% (active) |
| Cc1cc(NC(=O)NCCOc2ccc(N3C(N)=NC(N)=NC3(C)C)cc2Cl)ccc1S(=O)(=O)F | 92% |
| COc1ccc2c(c1)NC1=C(C(=O)OC1)C2c1cc(OC)c(OC)c(OC)c1 (stereo not given) | 15.3% |
| C=CCc1ccc(OC(=O)Cc2ccccc2)c(OC)c1 | 103% |
| CC(C)(O)/C=C/C(=O)[C@](C)(O)[C@H]1[C@H](O)C[C@@]2(C)[C@@H]3CC=C4[C@@H](C=C(O)C(=O)C4(C)C)[C@]3(C)C(=O)C[C@]12C | -52% (active) |
| C[C@]12CCc3sc(-c4ccc(Cl)cc4)nc3C1=CC[C@@H]1[C@@H]2CC[C@]2(C)C(=O)CC[C@@H]12 | 34.6% |
| C=CCC1(CC)C(=O)NC(=S)NC1=O | 99.9% |
| NC(Cc1ccc2c(c1)OCO2)c1ccc2c(c1)OCO2 (stereo not given) | 115% |
| O=C(CF)N(O)c1ccc(/C=C/c2ccccc2)cc1 | 66.6% |
| COc1ccc(/C=C(/C(=O)N2CCCC2)c2cc(OC)c(OC)c(OC)c2)cc1N | 29.2% |
| Nc1nc(N)c(-c2ccc(Cl)c(Cl)c2)c(/C=C/c2ccc(S(=O)(=O)F)cc2)n1 | 77.9% |
| Nc1c(Br)cc([N+](=O)[O-])cc1[N+](=O)[O-] | 114% |
| Oc1ccc(O)c2c1C1(Cl)C(Cl)=C(Cl)C2(Cl)C1(Cl)Cl | 45.3% |
| CN(C)P1(N(C)C)=NP(N(C)C)(N(C)C)=NP(N(C)C)(N(C)C)=N1 | 101% |

| Structure (SMILES) | growth |
| --- | --- |
| CCCCNCCc1ccccn1 | 102% |
| CNC(=O)Oc1cccc(OC)c1 | 112% |
| C=C=[CH][Sn]([c]1ccccc1)([c]1ccccc1)[c]1ccccc1 | -48.6% (active) |
| NC(=O)SCC(=O)Nc1ccc([As](=O)(O)O)cc1 | 81.5% |
| C[C@]12CC[C@H]3[C@@H](C[C@@H]4N=C(c5ccc(O)cc5)S[C@@]45C[C@H](O)CC[C@]35C)[C@@H]1CC[C@@H]2O | 29.5% |
| CC1(C)N=C(N)N=C(N)N1c1ccc(CCCCc2ccc(S(=O)(=O)F)cc2)cc1 | 36.8% |
| Nc1c(Br)cc2c3c(cccc13)-c1ccccc1-2 | 49.3% |
| COc1cc2c(cc1OC)CN(C)C(C)C2 (stereo not given) | 102% |
| CC(C)C1c2ccc(O)cc2Oc2nc(N)c(C#N)c(N)c21 (stereo not given) | 107% |
| c1ccc2nc(OCCN3CC3)ccc2c1 | 86.5% |
| CC1(C)N=C(N)N=C(N)N1c1ccc(CNC(=O)Nc2ccc(S(=O)(=O)F)c(Cl)c2)c(Cl)c1 | 47.5% |
| c1ccc(-c2ccc3ccccc3[o+]2)cc1 | 107% |
| CSc1ccccc1NP1(=O)OCC(C)([N+](=O)[O-])CO1 (stereo not given) | 93.1% |
| CC1COC(=O)C1 (stereo not given) | 105% |
| C[CH2][Pb]([CH2]C)([CH2]C)[O]C(=O)COc1ccccc1 | 12.4% |
| COc1ccc(/C=C\c2cc(OC)c(OC)c(OC)c2)cc1N/C=C\C(=O)c1c[nH]c2ccccc12 | 12.5% |
| CCCC(C)(C)c1ccc2c(c1)OC(C)(C)[C@@H]1CC=C(C)C[C@@H]21 | 107% |
| OC1(c2ccc(Cl)cc2Cl)c2ccccc2C2=NCCN21 (stereo not given) | 101% |
| CC1(CF)NC(=O)NC1=O (stereo not given) | 105% |
| O=C(Nc1ccc(S(=O)(=O)F)cc1)Oc1ccccc1 | 104% |

system: HT29 colon; experiment: as above; settings: 10 µM unless noted

| Structure (SMILES) | growth |
| --- | --- |
| Fc1ccc(C2=NN(c3ccccc3)C(c3sc(N(CCCl)CCCl)nc3Cl)C2)cc1 (stereo not given) | 81.2% |
| CC[C@H](C)[C@H](NC(=O)Nc1ccccc1)C(=O)N(C)[C@H](C[C@@H](OC(C)=O)c1nc(C(=O)N[C@@H](Cc2ccccc2)C[C@H](C)C(=O)OC)cs1)C(C)C | -23.1% (active) |
| c1ccc(CCN2CCCCC2Cc2ccccc2)cc1 (stereo not given) | 72.8% |
| CC(=O)O[C@H]1CCC2(C)C(=CCC3C2CCC2(C)/C(=N/OC(=O)c4ccc(N(CCCl)CCCl)cc4)CCC32)C1 (stereo not given in full) | 32.6% |
| O=C(N/N=C/c1ccc(N(CCCl)CCCl)cc1)c1cc(=O)[nH]c(=O)[nH]1 | 101% |
| O=[As]c1ccc(C(=O)c2ccc(Oc3ccccc3)cc2)cc1 (stereo not given) | -77.6% (active) |
| Cc1cc(NC(=O)NCCOc2ccc(N3C(N)=NC(N)=NC3(C)C)cc2Cl)ccc1S(=O)(=O)F | 9.65% (active) |
| COc1ccc2c(c1)NC1=C(C(=O)OC1)C2c1cc(OC)c(OC)c(OC)c1 (stereo not given) | 1.35% (active) |
| C=CCc1ccc(OC(=O)Cc2ccccc2)c(OC)c1 | 115% |
| CC(C)(O)/C=C/C(=O)[C@](C)(O)[C@H]1[C@H](O)C[C@@]2(C)[C@@H]3CC=C4[C@@H](C=C(O)C(=O)C4(C)C)[C@]3(C)C(=O)C[C@]12C | -31.1% (active) |
| NC(Cc1ccc2c(c1)OCO2)c1ccc2c(c1)OCO2 (stereo not given) | 102% |
| O=C(CF)N(O)c1ccc(/C=C/c2ccccc2)cc1 | 57.6% |
| COc1ccc(/C=C(/C(=O)N2CCCC2)c2cc(OC)c(OC)c(OC)c2)cc1N | 9.12% (active) |
| Nc1c(Br)cc([N+](=O)[O-])cc1[N+](=O)[O-] | 103% |
| Oc1ccc(O)c2c1C1(Cl)C(Cl)=C(Cl)C2(Cl)C1(Cl)Cl | 66.4% |
| CN(C)P1(N(C)C)=NP(N(C)C)(N(C)C)=NP(N(C)C)(N(C)C)=N1 | 104% |
| CNC(=O)Oc1cccc(OC)c1 | 103% |
| NC(=O)SCC(=O)Nc1ccc([As](=O)(O)O)cc1 | 93.7% |
| Nc1c(Br)cc2c3c(cccc13)-c1ccccc1-2 | 103% |
| CC(C)C1c2ccc(O)cc2Oc2nc(N)c(C#N)c(N)c21 (stereo not given) | 109% |
| c1ccc2nc(OCCN3CC3)ccc2c1 | 43.8% |
| CC1(C)N=C(N)N=C(N)N1c1ccc(CNC(=O)Nc2ccc(S(=O)(=O)F)c(Cl)c2)c(Cl)c1 | 7.61% (active) |
| c1ccc(-c2ccc3ccccc3[o+]2)cc1 | 89.1% |
| CSc1ccccc1NP1(=O)OCC(C)([N+](=O)[O-])CO1 (stereo not given) | 105% |
| CC1COC(=O)C1 (stereo not given) | 98.2% |
| C[CH2][Pb]([CH2]C)([CH2]C)[O]C(=O)COc1ccccc1 | 4.3% (active) |
| COc1ccc(/C=C\c2cc(OC)c(OC)c(OC)c2)cc1N/C=C\C(=O)c1c[nH]c2ccccc12 | -3.93% (active) |
| CCCC(C)(C)c1ccc2c(c1)OC(C)(C)[C@@H]1CC=C(C)C[C@@H]21 | 102% |
| OC1(c2ccc(Cl)cc2Cl)c2ccccc2C2=NCCN21 (stereo not given) | 92.2% |
| O=C(Nc1ccc(S(=O)(=O)F)cc1)Oc1ccccc1 | 102% |
